Compounds without any hit were thinned out: in the full panel of roughly 79,000, 15% have a hit. The source made the active and inactive calls. Rule as the data show it: active = growth inhibition above about 70%; inactive = the rest.
How the values were obtained:
[1] = NCI Yeast Anticancer Drug Screen. Data for the rad52 strain (AID 147);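 also: 0% = growth of vehicle-treated control cultures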; conditions: S. cerevisiae rad52 mutant growth inhibition, stronger effect = higher value
How it was run: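 Compounds are applied to a genetically defined yeast strain lacking normal DNA damage repair, and inhibition of growth is expressed relative to cultures given vehicle only.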

[2] = NCI Yeast Anticancer Drug Screen. Data for the wt1 strain (AID 149);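 also: 0% = growth of vehicle-treated wt1 cultures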; conditions: S. cerevisiae wt1 strain (SPY 50644) growth inhibition, stronger effect = higher value
How it was run: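 wt1 strain grown with compound or vehicle; inhibition taken from the growth difference.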

[3] = NCI Yeast Anticancer Drug Screen. Data for the rad50EPP+ strain (AID 151);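 also: 0% = growth of vehicle-treated control cultures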; conditions: S. cerevisiae rad50 mutant strain, stronger effect = higher value
How it was run: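 Compounds were applied to the rad50EPP+ yeast strain, which bears a defined DNA repair alteration, and growth inhibition was determined relative to vehicle-treated cultures.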

[4] = NCI Yeast Anticancer Drug Screen. Data for the mgt1 strain (AID 153); conditions: S. cerevisiae mgt1 mutant growth inhibition, stronger effect = higher value
How it was run: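 Strain: mgt1 yeast, one of a set carrying defined DNA damage repair or cell cycle control alterations. Compound-treated growth compared with vehicle.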

[5] = NCI Yeast Anticancer Drug Screen. Data for the rad50 strain (AID 155);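 also: 0% = growth of vehicle-only cultures of the same strain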; conditions: S. cerevisiae rad50 strain growth inhibition, stronger effect = higher value
How it was run: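 DNA repair mutant yeast, compound exposure, growth read-out; inhibition is taken relative to vehicle.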

[6] = NCI Yeast Anticancer Drug Screen. Data for the mec2-1 strain (AID 157); conditions: S. cerevisiae mec2-1 strain, stronger effect = higher value
How it was run: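 Strain: mec2-1 (DNA repair/cell cycle alteration). Compound exposure, then growth measured; inhibition expressed relative to vehicle.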

[7] = NCI Yeast Anticancer Drug Screen. Data for the rad14 strain (AID 159);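 also: 0% = growth of vehicle-treated control cultures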; conditions: S. cerevisiae rad14 strain growth inhibition, stronger effect = higher value
How it was run: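 DNA repair-defective yeast, compound-exposed; % growth inhibition derived by comparison with vehicle-treated controls.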

[8] = NCI Yeast Anticancer Drug Screen. Data for the sgs1 mgt1 strain (AID 161);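 also: 0% = growth of cultures given vehicle only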; conditions: S. cerevisiae sgs1 mgt1 strain, stronger effect = higher value
How it was run: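 Read-out: growth inhibition vs vehicle controls. Cells: mutant yeast strain deficient in DNA damage repair.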

[9] = NCI Yeast Anticancer Drug Screen. Data for the CLN2oe strain (AID 163);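 also: 0% = growth of vehicle-only control cultures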; conditions: S. cerevisiae CLN2oe strain, stronger effect = higher value
How it was run: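 Growth of a genetically modified yeast strain is measured after compound exposure and compared with cultures given vehicle alone.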

[10] = NCI Yeast Anticancer Drug Screen. Data for the cln2 rad14 strain (AID 165);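 also: 0% = growth equal to vehicle treated cultures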; conditions: S. cerevisiae cln2 rad14 strain, stronger effect = higher value
How it was run: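 Compounds are applied to the cln2 rad14 yeast strain, and growth is then compared with that of vehicle-treated cultures to give inhibition.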

[11] = NCI Yeast Anticancer Drug Screen. Data for the bub3 strain (AID 167); conditions: S. cerevisiae bub3 mutant strain, stronger effect = higher value
How it was run: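 In this screen, a yeast mutant lacking normal mitotic checkpoint function is challenged with compound. Relative growth versus vehicle gives the inhibition value.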

[12] = NCI Yeast Anticancer Drug Screen. Data for the wt2 strain (AID 169);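 also: 0% = growth of vehicle-treated yeast cultures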; conditions: S. cerevisiae wt2 strain growth inhibition, stronger effect = higher value
How it was run: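 This strain belongs to a panel of yeast strains with defined genetic alterations in DNA damage repair or cell cycle control. Compounds are applied, and growth inhibition is measured against vehicle-treated cultures.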

[13] = NCI Yeast Anticancer Drug Screen. Data for the mlh1 strain (AID 171);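 also: 0% = growth of vehicle-treated control cultures of the same strain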; conditions: S. cerevisiae mlh1 strain growth inhibition, stronger effect = higher value
How it was run: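 Growth of the mutant yeast strain after compound exposure, expressed as inhibition relative to vehicle-only controls.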

[14] = NCI Yeast Anticancer Drug Screen. Data for the sgs1 strain (AID 173);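 also: 0% = growth of vehicle-only control cultures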; conditions: S. cerevisiae sgs1 mutant, stronger effect = higher value
How it was run: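 Growth of a yeast strain bearing a defined genetic alteration is measured after compound treatment. Inhibition is expressed relative to vehicle-only controls.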

[15] = NCI Yeast Anticancer Drug Screen. Data for the mlh1 rad18 strain (AID 175); conditions: S. cerevisiae mlh1 rad18 strain growth inhibition, stronger effect = higher value
How it was run: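 Read-out is yeast growth inhibition, calculated against vehicle-only controls. The compound was applied to a strain engineered with DNA damage repair alterations.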

[16] = NCI Yeast Anticancer Drug Screen. Data for the rad18 strain (AID 177); conditions: S. cerevisiae rad18 mutant growth inhibition, stronger effect = higher value
How it was run: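 Growth of the mutant yeast strain after compound exposure, normalised to vehicle-only cultures.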

[17] = at 5.0 µM (retest, dose inferred, filed as 0.5)
[18] = at 50.0 µM (retest, dose inferred, filed as 5.0)

Measured: growth inhibition

CCC1(OC(=O)CN)C(=O)OCc2c1cc1n(c2=O)Cc2cc3ccccc3nc2-1 (stereo unspecified)
active: [1]; at 1.2 µM 93% | [1]; at 3.7 µM 95% | [1]; at 11.0 µM 96% | [1]; at 33.0 µM 97% | [1]; at 100.0 µM 97% | [2]; at 33.0 µM 88% | [2]; at 100.0 µM 94% | [3]; at 11.0 µM 85% | [3]; at 33.0 µM 92% | [3]; at 100.0 µM 93% | [4]; at 33.0 µM 80% | [4]; at 100.0 µM 91% | [5]; at 1.2 µM 94% | [5]; at 3.7 µM 96% | [5]; [17] 97% | [5]; at 11.0 µM 97% | [5]; at 33.0 µM 97% | [5]; [18] 97% | [5]; at 50.0 µM 98% | [5]; at 100.0 µM 97% | [6]; at 3.7 µM 82% | [6]; [17] 84% | [6]; at 11.0 µM 96% | [6]; at 33.0 µM 97% | [6]; [18] 95% | [6]; at 50.0 µM 99% | [6]; at 100.0 µM 98% | [7]; at 11.0 µM 76% | [7]; at 33.0 µM 93% | [7]; at 100.0 µM 96% | [8]; [18] 96% | [8]; at 50.0 µM 94% | [9]; at 33.0 µM 80% | [9]; at 100.0 µM 88% | [10]; [18] 92% | [10]; at 50.0 µM 89.2% | [11]; at 33.0 µM 79% | [11]; [18] 94% | [11]; at 50.0 µM 96.9% | [11]; at 100.0 µM 92% | [12]; at 33.0 µM 90% | [12]; at 100.0 µM 95% | [13]; at 11.0 µM 70% | [13]; at 33.0 µM 93% | [13]; at 100.0 µM 96% | [14]; at 11.0 µM 85% | [14]; at 33.0 µM 94% | [14]; at 100.0 µM 95% | [15]; at 50.0 µM 97.3% | [16]; at 33.0 µM 80% | [16]; at 100.0 µM 89%
inactive: [2]; at 1.2 µM -1% | [2]; at 3.7 µM 4% | [2]; at 11.0 µM 51% | [3]; at 1.2 µM 45% | [3]; at 3.7 µM 67% | [4]; at 1.2 µM 20% | [4]; at 3.7 µM 25% | [4]; at 11.0 µM 50% | [6]; at 1.2 µM 19% | [7]; at 1.2 µM 4% | [7]; at 3.7 µM 23% | [8]; [17] 62% | [9]; at 1.2 µM 37% | [9]; at 3.7 µM 37% | [9]; at 11.0 µM 62% | [10]; [17] 49% | [11]; at 1.2 µM 9% | [11]; at 3.7 µM 13% | [11]; [17] 8% | [11]; at 11.0 µM 44% | [12]; at 1.2 µM 0% | [12]; at 3.7 µM 4% | [12]; at 11.0 µM 67% | [13]; at 1.2 µM 3% | [13]; at 3.7 µM 15% | [14]; at 1.2 µM 8% | [14]; at 3.7 µM 38% | [15]; [17] 42% | [15]; [18] -13% | [16]; at 1.2 µM 31% | [16]; at 3.7 µM 33% | [16]; at 11.0 µM 58%

Cc1cc[n+](C2=C(Nc3cccc(C(F)(F)F)c3)C(=O)c3ccccc3C2=O)cc1
inactive: [1]; at 1.2 µM 5% | [1]; at 3.7 µM 5% | [1]; at 11.0 µM 7% | [1]; at 33.0 µM 21% | [1]; at 100.0 µM 55% | [2]; at 1.2 µM 0% | [2]; at 3.7 µM 2% | [2]; at 11.0 µM 4% | [2]; at 33.0 µM 7% | [2]; at 100.0 µM 12% | [3]; at 1.2 µM 7% | [3]; at 3.7 µM 9% | [3]; at 11.0 µM 12% | [3]; at 33.0 µM 29% | [3]; at 100.0 µM 30% | [4]; at 1.2 µM -1% | [4]; at 3.7 µM 0% | [4]; at 11.0 µM 1% | [4]; at 33.0 µM 10% | [4]; at 100.0 µM 12% | [5]; at 1.2 µM 2% | [5]; at 3.7 µM 3% | [5]; [17] 10% | [5]; at 11.0 µM 8% | [5]; at 33.0 µM 34% | [5]; at 100.0 µM 59% | [6]; at 1.2 µM 1% | [6]; at 3.7 µM 4% | [6]; [17] 8% | [6]; at 11.0 µM -17% | [6]; at 33.0 µM -14% | [6]; [18] 36% | [6]; at 50.0 µM 68.2% | [6]; at 100.0 µM 10% | [7]; at 1.2 µM 0% | [7]; at 3.7 µM -8% | [7]; at 11.0 µM -5% | [7]; at 33.0 µM 0% | [7]; at 100.0 µM 14% | [8]; [17] 6% | [8]; [18] 39% | [8]; at 50.0 µM 62% | [9]; at 1.2 µM 3% | [9]; at 3.7 µM 4% | [9]; at 11.0 µM 6% | [9]; at 33.0 µM -3% | [9]; at 100.0 µM -4% | [10]; [17] 6% | [10]; [18] -4% | [10]; at 50.0 µM 46.4% | [11]; at 1.2 µM 4% | [11]; at 3.7 µM 5% | [11]; [17] 1% | [11]; at 11.0 µM 9% | [11]; at 33.0 µM 13% | [11]; [18] 49% | [11]; at 50.0 µM 46.8% | [11]; at 100.0 µM 44% | [12]; at 1.2 µM 1% | [12]; at 3.7 µM 1% | [12]; at 11.0 µM 3% | [12]; at 33.0 µM 8% | [12]; at 100.0 µM 12% | [13]; at 1.2 µM 3% | [13]; at 3.7 µM -2% | [13]; at 11.0 µM 1% | [13]; at 33.0 µM 1% | [13]; at 100.0 µM 10% | [14]; at 1.2 µM 0% | [14]; at 3.7 µM -1% | [14]; at 11.0 µM 0% | [14]; at 33.0 µM 3% | [14]; at 100.0 µM 16% | [15]; [17] 3% | [15]; [18] 3% | [15]; at 50.0 µM 61.9% | [16]; at 1.2 µM 2% | [16]; at 3.7 µM -1% | [16]; at 11.0 µM 3% | [16]; at 33.0 µM 2% | [16]; at 100.0 µM 5%
active: [5]; [18] 80% | [5]; at 50.0 µM 86.8%

Reference: PubChem BioAssay (NCI)
